Values joined by “and” are separate entries in the source; they are usually repeats but may differ in a detail not shown here. Equal entries are not always repeated. This is part of a sample that, as a whole, favours compounds with a hit. Of some 83,000 tested, about 20% had one in any assay.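 How to read the values: 0–100, growth inhibition (40 = 60% inhibited); 0, no net growth; -100 to 0, cell death (-40 = 40% of starting cells died; -100 = all dead).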 Active and inactive are the calls of the source. The calls were made as follows: active = growth percent below 10; inactive = the rest.

9 compounds from PubChem BioAssay (NCI) can be followed below.

Common to all, as to assay: NCI-60 one-dose screen, 48 h (100 = growth as untreated, 0 = no growth, -100 = all killed)
The subject of one assay is HCT-15 colon. Conditions: 10 µM.
In another assay the test system is HT29 colon. The conditions noted are these: 10 µM.
The subject of another assay is SNB-19 CNS. Conditions: 10 µM.
In a further assay the test system is U251 CNS. Conditions: 10 µM unless noted.
In another assay the test system is PC-3 prostate. The conditions noted are these: 10 µM.
Another assay relates to SK-MEL-5 melanoma. The conditions noted are these: 10 µM unless noted.
The next assay concerns UACC-62 melanoma. Conditions: 10 µM.
The test system of another assay is LOX IMVI melanoma. The conditions noted are these: 10 µM unless noted.
The next assay concerns SK-MEL-28 melanoma. Conditions: 10 µM.

With `Cc1cc(NS(=O)(=O)c2ccc(N=Nc3cc(N=Nc4ccc(S(=O)(=O)Nc5cc(C)nc(C)n5)cc4)c4c(NC(=O)C(Cl)Cl)cccc4c3OC(=O)C(Cl)Cl)cc2)nc(C)n1` (tested in a mixture with another compound), the growth in the assay with HCT-15 colon is 88.8% (inactive) and 84.2% (inactive); in the assay with HT29 colon, 118% (inactive); in the assay on SNB-19 CNS, 97.4% (inactive) and 95.7% (inactive); with U251 CNS, 97.5% (inactive) and 97.7% (inactive); in the assay with PC-3 prostate, 97.4% (inactive) and 106% (inactive); in the assay on SK-MEL-5 melanoma it was 96.9% (inactive) and 87.6% (inactive). In addition, the growth is 99.8% (inactive) and 95.8% (inactive) in the assay on UACC-62 melanoma; 92.6% (inactive) and 104% (inactive) in the assay on LOX IMVI melanoma; 111% (inactive) in the assay with SK-MEL-28 melanoma.
`C[n+]1c2cc(N)ccc2cc2ccc(N)cc21`: the growth in the assay with HCT-15 colon was 19.6% (inactive) [middle of 4 runs]; in the assay with HT29 colon it was 4.57% (active) [middle of 4 runs]; in the assay with U251 CNS, 1.21% (active) [middle of 4 runs]; in the assay on UACC-62 melanoma, -30.5% (active) and -37% (active) and -78.6% (active); with LOX IMVI melanoma, 1.35% (active) [middle of 4 runs].
`CC(=O)OCC(OC(C)=O)C(OC(C)=O)C(OC(C)=O)C(OC(C)=O)C(/C=N/Nc1ccccc1)=N/Nc1ccccc1` (configuration not stated): the growth in the assay on HCT-15 colon is 59.5% (inactive); with HT29 colon, 56.1% (inactive); with SNB-19 CNS it was 88.9% (inactive); with U251 CNS, 72.5% (inactive); with PC-3 prostate it was 55.9% (inactive); with SK-MEL-5 melanoma, 91.9% (inactive). The growth in the assay on LOX IMVI melanoma was 36.8% (inactive); with SK-MEL-28 melanoma it was 101% (inactive).
`COc1ccc(CC(=O)c2ccc(O)cc2O)cc1`: the growth is 131% (inactive) in the assay with HCT-15 colon; 112% (inactive) in the assay with HT29 colon; 121% (inactive) with SNB-19 CNS; 116% (inactive) in the assay on U251 CNS; 109% (inactive) in the assay with PC-3 prostate; 103% (inactive) with SK-MEL-5 melanoma. Also, the growth in the assay on UACC-62 melanoma is 120% (inactive); in the assay with LOX IMVI melanoma it was 108% (inactive); in the assay with SK-MEL-28 melanoma, 139% (inactive).
As for `Nc1c2ccccc2nc2ccccc12`, the growth in the assay on HCT-15 colon is 5.79% (active) and 15.8% (inactive) and 26.5% (inactive); in the assay on HT29 colon, -21.6% (active) and 20.8% (inactive) and 19.9% (inactive); in the assay on SNB-19 CNS it was 22.5% (inactive) and 39.8% (inactive); in the assay on U251 CNS, 6.74% (active) and 26.5% (inactive) and 34.7% (inactive); in the assay with PC-3 prostate, 23.7% (inactive) and 9.05% (active) and 41.1% (inactive); in the assay on SK-MEL-5 melanoma, 5.28% (active) and 19.7% (inactive) and 39.5% (inactive). Further, the growth with UACC-62 melanoma was 13.9% (inactive) and 36.3% (inactive) and 27.3% (inactive); in the assay on LOX IMVI melanoma, -53.7% (active) and 14.9% (inactive) and 12.4% (inactive); in the assay with SK-MEL-28 melanoma, 18% (inactive) and 28.2% (inactive) and 82.1% (inactive).
As to `N=S(c1ccccc1[N+](=O)[O-])c1ccccc1[N+](=O)[O-]`, the growth in the assay on HCT-15 colon was -49.6% (active); with HT29 colon it was -32.7% (active); with SNB-19 CNS it was 108% (inactive); with U251 CNS, 84.5% (inactive); in the assay on PC-3 prostate it was 89.4% (inactive); with SK-MEL-5 melanoma, 50.3% (inactive). In addition, the growth with UACC-62 melanoma is 67.9% (inactive); in the assay on LOX IMVI melanoma, 3.28% (active); in the assay with SK-MEL-28 melanoma, 77.5% (inactive).
Consider `COc1c(O)cc2oc3cc(O)c(CC=C(C)C)c(O)c3c(=O)c2c1CC=C(C)C`, for which the growth was 24.1% (inactive) in the assay with HCT-15 colon; 27.6% (inactive) with HT29 colon; 96.4% (inactive) in the assay with SNB-19 CNS; 47.9% (inactive) in the assay on U251 CNS; 41.1% (inactive) in the assay with PC-3 prostate; 90% (inactive) with SK-MEL-5 melanoma. The growth in the assay with LOX IMVI melanoma was 0.237% (active); in the assay with SK-MEL-28 melanoma, 87.8% (inactive).
For `O=C1C=C(O)c2ccccc2C1=O.[Ag]`, the growth in the assay on HCT-15 colon is 88.2% (inactive); with HT29 colon, 81.9% (inactive); in the assay on SNB-19 CNS, 102% (inactive); in the assay with PC-3 prostate, 78.7% (inactive); with UACC-62 melanoma, 108% (inactive); in the assay on SK-MEL-28 melanoma, 92.3% (inactive).
Consider `O=C1NC(=O)c2cc([N+](=O)[O-])ccc21`, for which the growth was 107% (inactive) in the assay with HCT-15 colon; 109% (inactive) in the assay with HT29 colon; 109% (inactive) with SNB-19 CNS; 109% (inactive) with U251 CNS; 101% (inactive) in the assay on PC-3 prostate; 104% (inactive) with SK-MEL-5 melanoma. The growth with UACC-62 melanoma was 102% (inactive); in the assay with LOX IMVI melanoma it was 104% (inactive); in the assay on SK-MEL-28 melanoma, 120% (inactive).
